PME-1 inh: PME-1 inhibitors via competitive probe labeling, primary screen, biochemical, fluorescence polarization, FP-Rh probe, HTS; recombinant PME-1; inhibition, % at 5.9 µM; actives 0.53% (n = 320,000); AID 2130, 2009;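 active = inhibition above the campaign mean of all compounds plus 3 SD, cut at about 26% in these data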;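 also: competitive labeling of PME-1 active site by serine hydrolase directed probe; 0% = PME-1 with DMSO and 100% = wells lacking PME-1 enzyme; inhibitors block probe labeling so polarization falls and inhibition rises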
Target sequence (Q9Y570 whole entry, looked up): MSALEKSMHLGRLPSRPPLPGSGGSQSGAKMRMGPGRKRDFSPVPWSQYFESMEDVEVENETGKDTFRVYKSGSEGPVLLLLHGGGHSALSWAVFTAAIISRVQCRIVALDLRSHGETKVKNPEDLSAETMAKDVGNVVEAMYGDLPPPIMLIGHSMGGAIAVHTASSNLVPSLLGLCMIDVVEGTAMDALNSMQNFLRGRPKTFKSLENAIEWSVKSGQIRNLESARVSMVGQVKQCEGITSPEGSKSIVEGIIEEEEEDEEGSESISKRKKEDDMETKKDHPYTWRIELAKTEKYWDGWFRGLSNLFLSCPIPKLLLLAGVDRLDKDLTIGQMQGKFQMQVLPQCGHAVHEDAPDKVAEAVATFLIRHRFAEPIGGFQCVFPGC
Fam108B counter: mouse Fam108B serine hydrolase inhibitors, primary screen, counter-screen for RBBP9 inhibitor project, biochemical, fluorescence polarization. actives 0.33% (n = 300,000). inhibition, % at 9.51 µM. recombinant Fam108B, FP-Rh probe fluorescence polarization. AID 1947, 2009;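 active = inhibition above the screen mean inhibition plus 3 SD, computed separately per campaign, cut at about 18% in these data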;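 also: inhibitors lower polarization as less probe binds the enzyme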
PAFAH1B3 inh: PAFAH1B3 enzyme inhibitors, primary screen, biochemical, fluorescence polarization, human; Platelet-activating factor acetylhydrolase IB subunit alpha1 (Homo sapiens), Q15102; recombinant PAFAH1B3, FP-rhodamine probe; inhibition, % at 3.39 µM; actives 0.28% (n = 340,000); AID 492972, 2010;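 active = inhibition above the screen-wide average of all tested compounds plus 3 SD, cut at about 25% in these data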;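 also: 0% = enzyme with DMSO only and 100% = wells lacking PAFAH1B3 protein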
Target sequence (Q15102 whole entry, looked up): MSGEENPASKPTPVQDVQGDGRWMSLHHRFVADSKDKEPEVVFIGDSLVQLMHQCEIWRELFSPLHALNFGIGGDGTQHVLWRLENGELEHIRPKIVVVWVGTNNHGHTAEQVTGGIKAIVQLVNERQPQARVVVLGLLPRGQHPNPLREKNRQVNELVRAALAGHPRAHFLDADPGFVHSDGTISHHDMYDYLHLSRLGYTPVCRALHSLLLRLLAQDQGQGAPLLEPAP
pPAFAH FP inh: pPAFAH enzyme inhibitors, primary screen, biochemical, fluorescence polarization, human; Platelet-activating factor acetylhydrolase (Homo sapiens), Q13093; recombinant pPAFAH, FP-rhodamine probe fluorescence polarization; inhibition, % at 3.39 µM; actives 1.5% (n = 330,000);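 active = inhibition above the mean inhibition across the screen plus 3 SD, cut at about 25% in these data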;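 also: inhibitors block binding of the rhodamine activity-based probe so polarization drops; 0% = enzyme with DMSO and 100% = wells lacking pPAFAH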
PAFAH2 FP inh: PAFAH2 enzyme inhibitors, primary screen, biochemical, fluorescence polarization, human | inhibition, % at 3.39 µM | Platelet-activating factor acetylhydrolase 2, cytoplasmic (Homo sapiens), Q99487 | recombinant PAFAH2, FP-rhodamine activity probe | actives 0.99% (n = 340,000);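 active = inhibition above the mean over all tested compounds plus 3 SD, cut at about 30% in these data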;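 also: inhibitors block probe labeling of enzyme so polarization drops; 0% = enzyme with DMSO and 100% = wells lacking PAFAH2 protein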
PAFAH1B2 inh: PAFAH1B2 enzyme inhibitors, primary screen, biochemical, fluorescence polarization, human; recombinant PAFAH1B2, FP-rhodamine activity probe; inhibition, % at 3.39 µM; Platelet-activating factor acetylhydrolase IB subunit alpha2 (Homo sapiens), P68402; actives 1.2% (n = 340,000); AID 492953, 2010;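 active = inhibition above the mean of all tested compounds plus 3 SD, cut at about 24% in these data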;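 also: 0% = enzyme with DMSO and 100% = wells lacking PAFAH1B2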
* marks the source's active call; other numbers are inactive results; · = no result given. Hits are enriched below; roughly 2.9% of the tested compounds scored in any of these assays.

SMILES | PME-1 inh | Fam108B counter | PAFAH1B3 inh | pPAFAH FP inh | PAFAH2 FP inh | PAFAH1B2 inh
COc1ccc(-c2cc(C(F)(F)F)nc(S(C)(=O)=O)n2)cc1 | -18 | -15 | 0 | 29* | -2 | -5
Cc1cc(NC(=O)Nc2cccc(Cl)c2)n(-c2ccccn2)n1 | -58 | -24 | -8 | -9 | -34 | -4
CC(C)(C)c1ccc(Cn2c(=O)cnc3ccccc32)cc1 | 1 | 3 | 4 | 1 | 8 | 9
COc1cc(OC)cc(N(C(=O)CNC(=O)c2cccs2)C(C(=O)NCC2CCCO2)c2ccccc2)c1 (stereo not given) | 3 | 2 | -4 | 4 | -11 | 1
Cc1nn(-c2ccccc2)c(Cl)c1/C=N/NS(=O)(=O)c1ccc(Br)cc1 | -1 | 1 | 8 | 2 | 7 | 8
COC(=O)c1ccc(NC(=O)Nc2ccc(OC)cc2)cc1 | 29* | 5 | 1 | -3 | 6 | 3
COc1ccc2c3c(cccc13)C(=O)CC2 | · | · | 110* | · | 126* | 100*
COc1cc(/C=C2\CCC/C(=C\c3ccc(O)c(OC)c3)C2=O)ccc1O | 26* | 14 | 6 | 15 | -5 | -2
C[C@H]1CN([C@@H](C)CO)C(=O)c2cccc(NC(=O)Nc3ccc(C(F)(F)F)cc3)c2O[C@@H]1CN(C)C(=O)Nc1ccc(F)cc1 | · | · | -13 | 3 | -24 | 52*
COc1ccc(N2CCN(C(=O)c3cccc(S(=O)(=O)N4CCCc5ccccc54)c3)CC2)cc1 | 3 | · | 7 | 5 | 7 | 8
CC1CCN(S(=O)(=O)c2ccc(NC(=O)c3ccncc3)cc2)CC1 | -2 | 0 | 14 | -1 | -3 | 29*
OCc1nc2ccccc2n1CCCOc1ccc(Br)cc1 | 2 | 0 | 4 | 31* | -8 | 9
Cc1cc(Br)ccc1OCC(=O)NNC(=O)C(=O)Nc1ccccc1 | -5 | -1 | 2 | 9 | 11 | 27*
C[C@@H]1O[C@@H](OC[C@H]2O[C@@H](Oc3cc(O)c4c(=O)cc(-c5ccc(O)c(O)c5)oc4c3)[C@H](O)[C@@H](O)[C@@H]2O)[C@H](O)[C@H](O)[C@H]1O | · | · | 87* | 15 | 23 | 75*
COc1ccccc1NC(=O)COC(=O)C1CC1 | 2 | 0 | 5 | 5 | 18 | 3
CCOC(=O)c1c(-c2ccc(OC)cc2)oc2ccc(O)cc12 | -2 | 7 | -7 | 31* | -2 | 0
Cc1cccc(-n2ccc(=O)c(C(=O)Nc3ccc(S(=O)(=O)Nc4onc(C)c4C)cc3)n2)c1 | -5 | 0 | 5 | 2 | -3 | 3
O=c1[nH]c(C2CCN(S(=O)(=O)c3ccccc3)CC2)nc2c1nnn2Cc1ccccc1 | 16 | 3 | -2 | 7 | 1 | 2
O=C(COC(=O)COc1ccc(Cl)cc1)Nc1ncc(Br)s1 | · | · | -3 | · | 9 | 2
CC1CCCC(NC(=O)COC(=O)c2ccc(Br)o2)C1C (stereo not given) | · | · | 6 | 12 | 27 | 7
Cc1cccc(N2CCN(C(=O)c3cc4n(n3)C(C(F)(F)F)CC(c3ccco3)N4)CC2)c1C (stereo not given) | -3 | -3 | 4 | 34* | 7 | 3
C/C(=N/OC(=O)C1CC1c1ccccc1)c1ccccc1 (stereo not given) | -3 | 3 | 6 | 13 | 32* | 46*
Cc1ccc(CONS(=O)(=O)c2cc(C)ccc2C)cc1 | 2 | · | -3 | 9 | 12 | 18
O=C(CN(Cc1ccccc1Cl)C(=O)c1csnn1)NCc1ccccc1 | -7 | 2 | 8 | 4 | -7 | 1
CCOC(=O)[C@@H]1[C@H]2COc3cc(OC)ccc3[C@H]2N2C(=O)N(c3ccc(C)cc3)C(=O)[C@]12C | · | · | 1 | 2 | 9 | 5
SMILES | PME-1 inh | Fam108B counter | PAFAH1B3 inh | pPAFAH FP inh | PAFAH2 FP inh | PAFAH1B2 inh
Cc1nc(C/C(=N\N)c2ccc(O)cc2O)cs1 | 6 | -1 | 5 | 6 | -2 | 3
CSCC(=O)NC1CCCN(C2Cc3ccccc3C2)C1 (stereo not given) | 2 | 1 | -4 | 2 | 6 | 4
Cc1cc(C)c(C)c(S(=O)(=O)N2CCC(C(=O)N3CC(C)CC(C)C3)CC2)c1C (stereo not given) | 0 | 0 | -11 | 1 | 4 | 1
CC(Cc1n[nH]c(=S)o1)c1ccccc1 (stereo not given) | -4 | -1 | 2 | 2 | 13 | 26*
COc1ccccc1-c1c(C#N)c(N)nc2c1CCc1ccccc1-2 | 40* | -1 | -5 | 0 | -12 | -8
Cc1cc(C2C(=O)NC(=O)C2=O)c(C)cc1Br (stereo not given) | · | · | -2 | · | 8 | 2
Cc1ccc(-c2nc(CSCC(=O)N3CCN(C(=O)c4ccco4)CC3)c(C)o2)cc1 | 5 | 0 | 2 | -4 | 7 | 0
COc1cc(CNc2ccc(N3CCCC3)cc2)cc(Cl)c1OC | 6 | 7 | 10 | 28* | -4 | 7
COc1ccc(OCc2cc(C(=O)N(Cc3nccn3C)C(C)C)no2)c2ccccc12 | 2 | 1 | 5 | 3 | -6 | -2
O=C(NCCSc1ncc(-c2ccc(F)cc2)[nH]1)c1ccc2c(c1)OCO2 | 6 | 11 | 2 | 1 | 3 | 33*
Nc1nc(N(Cc2ccccc2)Cc2ccccc2)nc(C(F)(F)F)n1 | 25 | · | 3 | 5 | 3 | 2
CC(C)(O)CC[C@@H](O)[C@](C)(O)[C@H]1CC[C@@]2(O)C3=CC(=O)[C@@H]4C[C@@H](O)[C@@H](O)C[C@]4(C)[C@H]3CC[C@]12C | -6 | -4 | -8 | -2 | -4 | -8
Nc1nonc1C(=O)NCCN=Cc1cc(Cc2ccccc2)cc(Br)c1O | -2 | 4 | 6 | 33* | 3 | 10
O=C1NC(=O)C2(CCCCCCC2)N1 | · | · | 1 | · | -2 | 4
COC1=CC(=O)c2ccccc2C1=O | · | · | 43* | 0 | 10 | 15
COc1ccc(C(NC(=O)CC(C)C)c2c(O)ccc3ccccc23)cc1 (stereo not given) | -4 | -4 | 5 | -14 | -4 | -3
O=C(CCCN1C(=O)/C(=C\c2cccs2)SC1=S)Nc1ccc(O)cc1C(=O)O | 3 | 4 | 5 | 25* | 13 | 44*
CC(=O)Nc1ccc(Nc2c3c4c(cccc4n(C)c2=O)C(=O)c2ccccc2-3)cc1 | 33* | 15 | 11 | 33* | 14 | 14
O=C(O)c1cccc2cc(-c3ccccc3)oc(=O)c12 | -3 | -3 | 7 | 4 | 5 | 2
